# Compound activity (PubChem)
# An excerpt weighted towards active compounds, which were near 19% of everything screened.
# uPA generation: blocks generation of uPA at the cell surface | cell surface uPA generation assay, qHTS | Potency, µM (series often up to 38.3 µM), for the others: at the top dose activity change, negative = inhibition, actives largely listed as inhibitors | 0.31% of 330,000 active | AID 540303; active = well fitted inhibition curve with a large enough effect; inconclusive = small, poorly fitted or top-dose-only effect; inactive = no such curve, though single readings can be large or run the other way; tested in mouse RAW 264.7 cells; note: potency is the fitted concentration of half-maximal effect; nearly all actives have a fitted effect of over 55% in size
# HT1080-NT tox: kills 2HG-producing HT-1080-NT fibrosarcoma cells. HT-1080-NT fibrosarcoma viability, CellTiter-Glo ATP luminescence, 48 h. Potency, µM (highest dose often 46.1 µM), for inactives: at the top dose activity, negative = less viability, actives largely listed as cytotoxic. 1.6% of 360,000 active. AID 686970;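 note: NT is the 2HG producing partner of a matched IDH1 knockdown line; potency is the fitted concentration of half-maximal effect; 0% = DMSO-treated cells and -100% = media-only wells without cells; nearly all actives have a fitted effect of over 55% in size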
#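 HT-1080-NT fibrosarcoma cells (2HG-overproducing), 750 cells/well in RPMI with 5% FBS, dosed after 2 h and incubated 48 h at 37C. CellTiter-Glo luminescence normalized to DMSO and no-cell wells; concentration-response curves fitted and classed.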
# TDP1 cell CPT: DT40-hTDP1 cell growth loss with CPT. 12% of 420,000 active. chicken DT40 Tdp1-/-;hTDP1 cells + 20 nM CPT, ATP luminescence, 48 h. Potency, µM (doses to about 46.2 µM), for the others: at the highest dose activity change, negative = growth inhibition, most hits filed as inhibitors; note: potency is the fitted concentration of half-maximal effect; nearly all actives have a fitted effect of over 55% in size
#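 Chicken DT40 Tdp1-/- cells stably complemented with human TDP1 were seeded at 400 cells/well in medium containing 20 nM camptothecin, exposed to pin-transferred compounds, and grown at 37 °C for at least 48 hr. Viability was read as ATP luminescence.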
# IL1B secr inh: inhibitors of inflammasome signaling (IL-1 beta secretion); THP-1 LPS/ATP IL-1B secretion, AlphaLISA, 16 h; stronger effect = lower value; activity change, % at 57.5 µM; 4.7% of 360,000 active; AID 743279; in the data active = activity change below about -50%; inconclusive = mostly about -30% to -49%
#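 Secreted IL-1B measured by AlphaLISA bead assay after 16 h compound exposure of THP-1 cells; compounds (final up to 57.5 uM) added 1 h before LPS (250 ng/mL) and ATP (1.25 mM) stimulation; lower signal means less secretion.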
# TDP1 cell noCPT: qHTS for Inhibitors of human tyrosyl-DNA phosphodiesterase 1 (TDP1): qHTS in cells in absence of CPT; DT40 Tdp1-/- hTDP1 cells, no CPT, ATP luminescence, 48 h; Potency, µM (titrated, usually from 46.2 µM), for the others: at the top dose activity change, negative = growth inhibition, usual class: inhibitors; 15% of 420,000 active; note: potency is the fitted concentration of half-maximal effect; nearly all actives have a fitted effect of over 55% in size
#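 Camptothecin absent (DMSO only). Human TDP1-complemented DT40 knockout cells, 400 cells/well, 37 °C for minimum 48 hr; ATP measured via CellTiter-Glo, 30 min dark incubation, luminescence.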
# HT1080 IDH1KD tx: kills HT-1080 cells with IDH1 knockdown. HT-1080 IDH1 knockdown viability, ATP luminescence, 48 h. Potency, µM (top dose mostly 46.1 µM), inactives show top-dose activity, negative = toxicity, usual class: cytotoxic. 2% of 360,000 active. AID 686971;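 note: potency is the fitted concentration of half-maximal effect; 0% = DMSO wells and -100% = cell-free medium wells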
#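 Viability of IDH1-knockdown HT-1080 fibrosarcoma cells was assessed by CellTiter-Glo after 48 h at 37 °C with titrated compound; concentration-effect curves were classified by fit quality and response size.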
# * hit, by the source's call; ? = inconclusive; . = no result shown; [ ] = remark or other dose. Unless noted, calls come from the whole dose curve; as a rule, active = well fitted curve in the direction sought with a large enough effect; inconclusive = small, poorly fitted or top-dose-only effect, or another doubt; inactive = no such curve, though single readings can be large; an effect the other way counts as inactive or inconclusive. Unless noted, % is set by controls: 0 for no effect and ±100 for the full control effect.
SMILES,uPA generation,HT1080-NT tox,TDP1 cell CPT,IL1B secr inh,TDP1 cell noCPT,HT1080 IDH1KD tx
Cc1cc(C)c(CN2CCN(C(=O)Cn3cnc(C(=O)Nc4ccc(C)c(C)c4)n3)CC2)c(C)c1,-5%,?,?,-7,-82%,-97%
O=C(Nc1ccc(F)c(Cl)c1)Nc1nnc([C@H]2C[C@H](O)[C@@H](CO)O2)s1,.,-2%,?,0,-26%,15%
Cc1cc(C)c2nc(NNC(=O)c3ccc(S(=O)(=O)N4CCc5ccccc5C4)cc3)sc2c1,?,?,5.2µM*,105,4.6µM*,6.5µM*
CC1CCC(NC(=O)Cn2c(=O)oc3cc(S(=O)(=O)N4CCCC4)ccc32)CC1 (stereo not drawn),-7%,-1%,-12%,12,-21%,-7%
Cc1cc[n+](Cc2ccccc2)c(N)c1,5%,4%,-1%,11,-16%,-1%
O=C(CCn1c(=O)c2cccn2c2cccnc21)NCc1ccccc1F,.,.,-2%,.,-26%,.
CCCc1c(C)[nH]c2ccc(C(=O)O)cc2c1=S,2%,5%,0%,8,4%,?
CCN(Cc1ccccc1)C(=O)c1cccc(S(=O)(=O)N2CCN(c3ccc(F)cc3)CC2)c1,?,-7%,18µM*,-26,16µM*,-11%
Cc1ccc(-c2nnc(OCc3cccnc3)c3ccccc23)cc1,5%,-15%,-15%,-83*,?,-1%
CCCSC(=S)c1c(C)[nH]n(-c2ccccc2)c1=O,-1%,?,21µM*,-10,16µM*,13µM*
Cc1ccc(-c2c3c(=O)n(C)c(=O)n(C)c3cn2N2CCOCC2)cc1,-12%,-11%,?,-4,?,-16%
Clc1ccc(-[n+]2c(-c3cccc(Br)c3)[nH]c3nc4ccccc4nc32)cc1,7%,21%,?,.,26µM*,28%
COCCSc1nnc(NC(=O)c2ccc(OC)c([N+](=O)[O-])c2)s1,1%,-2%,2%,17,9%,-2%
CC1(C)Cc2nc3sc4c(=O)n(CC(=O)NCc5ccccc5)cnc4c3cc2CO1,.,8.9µM*,4.6µM*,53,3.7µM*,3.5µM*
O=S(=O)(c1cccc(NC(=S)Nc2ccc(Br)cc2Cl)c1)N1CCOCC1,2%,0%,16µM*,27,29µM*,-7%
Cc1cc(N2CCOCC2)nc(NCc2ccccc2)n1,-21%,12%,21µM*,-15,13µM*,0%
CCCCNc1c(-c2ccc(Sc3ccc(OC)cc3)cc2)nc2cc(C)ccn12,?,?,?,-13,-86%,?
COc1ccccc1-c1cnc(C(O)c2cccc(CN3CCCCC3)c2)[nH]1 (stereo not drawn),.,4%,1%,31,-12%,4%
CN(C(=O)COC(=O)/C=C/c1ccc2ccccc2n1)c1c(N)n(Cc2ccccc2)c(=O)[nH]c1=O,-3%,0%,?,-56*,?,6%
CCCOc1ccc(-c2cc(C(F)(F)F)c(C#N)c(SCC(=O)O)n2)cc1,-2%,-18%,-1%,-71*,-6%,-13%
CCn1c(=O)c2cc(C(=O)NCCC(C)C)sc2c2ccccc21,-1%,9%,-47%,?,?,0%
CCn1c2ccccc2c2nnc(SCC(=O)Nc3ccccc3OC)nc21,.,.,?,.,-13%,.
O=C(COC(=O)c1ccc(Cl)nc1)Nc1cc(S(=O)(=O)N2CCCCC2)ccc1Cl,1%,4%,18µM*,23,?,0%
COc1cccc(N(CC(=O)N2CCN(C)CC2)S(=O)(=O)c2ccc(C)cc2)c1,3%,4%,-8%,-1,-10%,10%
Cn1cc(-c2nc3cnc(N4CCOCC4)nc3n(C3CC3)c2=O)c2ccccc21,.,.,-4%,.,-6%,.
